# Compound activity as filed in PubChem BioAssay.
# NPC1 prom act – activates the NPC1 promoter. Potency, µM (titrated, usually from 9.22 µM), for the others: top-dose activation, actives largely listed as activators. Huh7 NPC1 promoter luciferase reporter, 24 h. 2.4% of 320,000 active; also: % of control where 0% means no effect; nearly all actives have a fitted effect of over 60% in size
#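 Readout is luciferase luminescence, reflecting NPC1 promoter activation in stably transfected Huh7 cells after 24 h compound exposure at 37 °C in reduced-serum medium with 10% FBS.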
# FLuc modulator – inhibits or activates purified firefly luciferase, miR-21 counter-screen. P08659. purified FLuc, Km substrates, luminescence inhibition. Potency, µM (highest dose often 57.5 µM), for the others: top-dose activity change, negative = inhibition, most hits filed as inhibitors. 6.9% of 360,000 active;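 also: plate controls were vehicle for no effect and reference inhibitor for full effect; nearly all actives have a fitted effect of over 55% in size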
# Target sequence (P08659 whole entry, looked up): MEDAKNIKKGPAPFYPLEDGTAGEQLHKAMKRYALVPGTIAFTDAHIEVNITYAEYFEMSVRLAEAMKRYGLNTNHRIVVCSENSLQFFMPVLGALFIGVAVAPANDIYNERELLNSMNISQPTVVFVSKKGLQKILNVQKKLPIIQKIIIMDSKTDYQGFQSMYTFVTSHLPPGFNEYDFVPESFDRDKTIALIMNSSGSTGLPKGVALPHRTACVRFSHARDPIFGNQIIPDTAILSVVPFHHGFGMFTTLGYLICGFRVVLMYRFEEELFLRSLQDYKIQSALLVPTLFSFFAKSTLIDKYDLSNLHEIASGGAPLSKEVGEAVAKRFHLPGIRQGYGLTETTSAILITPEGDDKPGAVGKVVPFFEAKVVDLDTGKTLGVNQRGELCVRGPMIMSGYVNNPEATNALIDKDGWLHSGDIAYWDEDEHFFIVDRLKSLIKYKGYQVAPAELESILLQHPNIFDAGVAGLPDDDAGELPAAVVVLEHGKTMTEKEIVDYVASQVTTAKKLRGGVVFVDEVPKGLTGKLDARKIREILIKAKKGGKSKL
#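 Biochemical qHTS of compounds, final roughly 60 µM downward over six points, against 10 nM purified firefly luciferase using Km concentrations of substrates (10 uM D-luciferin, 10 uM ATP) in Tris acetate pH 7.5 buffer; luminescence output.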
# ELG1 genotoxic – inducers of genotoxicity in HEK293T ELG1-luciferase cells. HEK293T ELG1-luciferase reporter, luminescence, 16 h. Potency, µM (series often up to 46 µM), for the others: at the highest dose activity change, positive = activation, most hits filed as activators. 1.3% of 330,000 active. AID 504466; also: % of control where 0% means no effect; nearly all actives have a fitted effect of over 60% in size
#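 HEK293T cells expressing luciferase-tagged ELG1 were exposed to compound or DMSO vehicle for 16 hr at 37 °C and 5% CO2. Luciferase activity was then measured with ONE-Glo after 30 min at room temperature.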
# Rab9 promoter act – activators of Rab9 promoter; Huh7 Rab9 promoter-luciferase reporter, luminescence, 24 h; Potency, µM (top dose mostly 9.22 µM), inactives show top-dose activation, negative = inhibition, usual class: activators; 2.8% of 320,000 active; AID 485297; also: % of control where 0% means no effect; nearly all actives have a fitted effect of over 60% in size
#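 Luminescence from Amplite-detected luciferase (10 minutes, ambient) reports Rab9 promoter activation. Before that, stable Rab9-luciferase Huh7 cells (1500/well, reduced-serum OP-MEM I plus 10% FBS) were exposed to compound for 24 hours at 37C.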
# Luc counter – counter-screen: inhibitors of Kinase-Glo firefly luciferase | Q27757 | Kinase-Glo luciferase, ATP luminescence, 8 min | Potency, µM (series often up to 38.3 µM), inactives show top-dose activity change, negative = inhibition, hits mostly inhibitors | 0.28% of 200,000 active; also: % is scaled to controls: 0 for no effect and ±100 for the full control effect; nearly all actives have a fitted effect of over 60% in size
#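 Compounds were added to a substrate mix at pH 7.2 (50 mM imidazole, 10 uM ATP, within the enzyme's linear range), followed by Kinase-Glo detection reagent; luminescence was measured after 8 minutes at ambient temperature.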
# SMN2 splice enh – increases expression of the SMN2 splice variant. Potency, µM (series often up to 46.1 µM), for inactives: top-dose activity change, positive = activation, hits mostly activators. HEK293 SMN2-luciferase splicing reporter, luminescence, 30-36 h. AID 1458. 2.8% of 210,000 active; also: % of control where 0% means no effect; nearly all actives have a fitted effect of over 55% in size
#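 HEK293 cells carry an SMN2 minigene-luciferase reporter in which exon 7 inclusion puts luciferase in frame. Cells were seeded at 2000 cells/well, attached for 10-12 hours, then exposed to compounds for 30-36 hours at 37C before ONE-Glo luminescence.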
# The depositor's hits bear a star; ? = inconclusive; nt = not tested or not shown; ! = repeats disagree; [ ] = dose if it differs, or a comment. Shown are actives, neighbours in structure and some others; about 7.3% of the full set was active somewhere. Calls follow the shape of the dose curve; as a rule, active = well fitted curve in the direction sought with a large enough effect; inconclusive = small, poorly fitted or top-dose-only effect, or another doubt; inactive = no such curve, though single readings can be large; an effect the other way counts as inactive or inconclusive. Potency is read from the fitted curve at half-maximal effect.
SMILES,NPC1 prom act,FLuc modulator,ELG1 genotoxic,Rab9 promoter act,Luc counter,SMN2 splice enh
Cc1ccc(N=Cc2c(O)c3ccccc3oc2=O)cc1F,-2%,1.7µM*,-1%,14%,nt,nt
COC(=O)CCCC(=O)N1CCCC(CCC(=O)NCc2ccc(F)c(F)c2)C1 (stereo unspecified),-4%,17µM*,?,-3%,0%,nt
Cc1ccc(OC(=O)c2ccc(S(=O)(=O)N(C)C)cc2)c(-n2nc3ccccc3n2)c1,4µM*,?,?,1.4µM*,-5%,?
CC(=O)c1cc(-c2ccc(F)cc2)n(CC(=O)NC2CCCCCC2)c1C,nt,-1%,nt,nt,nt,nt
COc1ccc(OC(=O)c2cc3ccccc3o2)cc1,0%,0.54µM*,1%,-2%,-7%,29%
COCCN(C(=O)Cc1cccs1)c1nnc(-c2ccncc2)s1,-2%,4%,0%,4%,1%,11%
CCCCNC1=C(Br)C(=O)CC(C)(C)C1,-8%,2%,?,-4%,1%,?
CO[C@H]1C=CO[C@@]2(C)Oc3c(C)c(O)c4c(O)c(c5c(c4c3C2=O)NC2(CCN(CC(C)C)CC2)N=5)=NC(=O)C(C)=CC=C[C@H](C)[C@H](O)[C@@H](C)[C@@H](O)[C@@H](C)[C@H](OC(C)=O)[C@@H]1C,-1%,?,nt,-5%,nt,nt
COc1cc(CN2CCC(C(=O)NC3CCCC3)CC2)ccc1O,0%,3%,13%,-2%,5%,12%
O=C(/C=C/c1ccc2ccccc2n1)c1cc(Br)ccc1O,0%,8.5µM*,12%,6%,nt,nt
CN(CCCN1CCOCC1)C(=O)c1cc(COc2cccc(C(F)(F)F)c2)on1,-2%,3%,-1%,-9%,nt,nt
Cc1ccc(NS(=O)(=O)c2ccc3[nH]c4c(c3c2)CCCCCC4)cc1,nt,-17%,nt,nt,nt,nt
Cc1ccc(Oc2ccc(NC(=O)c3ccco3)cc2)cc1,3.2µM*,27µM*,?,?,-3%,2%
N#Cc1ccc(OCc2cccc(S(=O)(=O)N3CCOCC3)c2)cc1,-4%,2%,-2%,1%,nt,nt
Cc1[nH]c2ccccc2c1C(=O)COc1ccccc1F,16%,21µM*,13%,22%,-1%,nt
Fc1ccccc1-c1nc(-c2cnccc2C(F)(F)F)no1,1%,?,-11%,10%,nt,nt
COc1cccc(N2C(=O)C(CC(=O)Nc3ccccc3)N(C3CCCCC3)C2=O)c1 (stereo unspecified),1%,5%,-5%,9%,0%,5%
C=CC[C@@H](Cc1ccc(F)cc1)C(=O)OC[C@H]1CCCN1C(=O)[C@H](CC=C)CC(=O)N[C@H](CO)Cc1ccccc1,nt,nt,-7%,nt,nt,nt
N/C(=N\O)c1ccc(NC(=O)c2cccs2)cc1,?,17µM*,?,3.5µM*,?,27%
CCOC(=O)N1CCN(C(=O)c2ccc(NS(=O)(=O)c3ccc4[nH]c(=O)[nH]c4c3)cc2)CC1,-1%,-1%,0%,1%,nt,nt
CC(=O)/C(C#N)=C1\NC(=O)C(Cc2ccc(C)c(C)c2)S1 (stereo unspecified),10%,21µM*,-1%,11%,-1%,?
CCCN1Cc2cccc(C(=O)N3CCN(c4ccc(OC)cc4)CC3)c2C1=O,-2%,6%,-1%,-1%,nt,nt
CCOc1ccccc1C(=O)NC1(C(F)(F)F)C(=O)Nc2c1c(=O)[nH]c(=O)n2-c1ccccc1 (stereo unspecified),nt,?,nt,nt,nt,0%
Cc1ccc(-n2ncc3c(NC4CCCCC4)ncnc32)cc1Cl,nt,1.1µM*,nt,nt,nt,nt
CC(C)c1ccc(NC(=S)NN2CCOCC2)cc1,?,?,17%,?,-1%,22µM*
SMILES,NPC1 prom act,FLuc modulator,ELG1 genotoxic,Rab9 promoter act,Luc counter,SMN2 splice enh
O=C(O)c1ccc(-c2ccc(OS(=O)(=O)c3ccccc3F)cc2)cc1,?,12µM*,?,?,nt,nt
Cc1cc(C)c(Nc2ncccc2C(=O)O)c(C)c1,0%,-12%,2%,-13%,-3%,nt
Cc1ccc(C)c(N=Cc2c(O)c3ccccc3oc2=O)c1,-2%,3µM*,1%,-1%,nt,nt
CCNc1nc2c(c(=O)[nH]c(=O)n2C)n1CCCc1ccccc1,1%,-2%,7%,2%,nt,nt
Cc1nn(C)cc1/C=C/C(=O)c1cccs1,?,5.4µM*,18µM*,?,-9%,?
O=C(NN=C1CCCC1)c1n[nH]c2c1CCCC2,2.5µM*,5.4µM*,?,0.63µM*,13µM*,22µM*
CC(C)(C)C(=O)Nc1scc(-c2ccc(-c3ccccc3)cc2)c1C(=O)O,2%,3%,-8%,-3%,nt,nt
Cc1cc(N)c2cc(NC(=O)Nc3ccc4nc(C)cc(N)c4c3)ccc2n1,nt,nt,nt,nt,-7%[7.66 µM],8%[9.22 µM]
Cc1ccc(NS(=O)(=O)c2cccc(C(=O)N/N=C/c3ccc4c(c3)OCCO4)c2)c(C)c1,-2%,11µM*,-1%,1%,3%,-35%
O=C(NC1CCCCC1)c1n[nH]c2c1CCCCC2,?,0.38µM*,?,0.089µM*,nt,nt
COc1ccc(CCNc2cc(C)nc3c(-c4ccccc4OC)cnn23)cc1OC,-5%,4%,-7%,4%,nt,nt
COC(=O)c1ccccc1Oc1cnc2ccccc2n1,2%,-3%,1%,-3%,nt,nt
CC(C)Oc1ccc(C(=O)NNC(=O)c2ccccc2C(=O)O)cc1,-1%,21µM*,0%,12%,3%,3%
CCn1nnnc1SCC(=O)Nc1ccc(OC)cc1,7%,-3%,9%,5%,2%,26%
Oc1[nH]c2ccccc2c1C=Nc1ccc2c(c1)OCO2,2µM*,7.6µM*,?,1.8µM*,?,0.89µM*
CC(=O)Oc1ccc2nc(-c3cccs3)oc(=O)c2c1,-2%,?,2%,-3%,1%,-11%
CCc1ccc(C(=O)Nc2ccc3nn(-c4ccc(C)c(Cl)c4)nc3c2)cc1,nt,-6%,nt,nt,nt,15%
COc1cccc(-c2nnc3sc(-c4ccc(C)cc4)nn23)c1,-3%,-3%,-3%,3%,0%,0%
c1ccc(-c2csc(N3CCOCC3)n2)cc1,?,15µM*,6.3µM*,?,15%,11µM*
Cc1ccc(/C=C2\SC(=S)N(/N=C/c3cc([N+](=O)[O-])ccc3O)C2=O)o1,-1%,24µM*,-4%,-6%,nt,nt
COc1cccc(C(=O)Nc2c(F)cccc2F)c1,-1%,-4%,3%,19%,nt,nt
O=C(CCCN1C(=O)/C(=C/c2ccccc2Cl)SC1=S)NNC(=O)c1ccncc1,-13%,15µM*,-9%,-14%,nt,nt
CC(CNC(=O)c1csc2c1CCCCC2)c1ccccc1 (stereo unspecified),nt,15µM*,nt,nt,nt,11µM*
